# Results as given in PubChem BioAssay (EPA / NIEHS).
# Results filed as inconclusive are left out. The source made the active and inactive calls. The calls were made as follows, unless noted: active = hit-call score of the fitted dose curve at least 0.9, where 1 is the maximum; inactive = score below 0.9.
# Experiments:
# [1] = CCTE_Deisenroth_AIME_96WELL_CTox_Active: Cytotoxicity Assessment (CTOX) in CCTE's 96-well Estrogen Receptor Transactivation Assay with AIME metabolic competence (metabolism positive), Deisenroth Lab (AID 2284028; active = hit-call score of the fitted dose curve at least 0.9, where 1 is the maximum)
# In short: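 Cytotoxicity in VM7Luc4E2 breast cells after 24 h exposure to medium from a 2 h metabolic pre-incubation with induced rat hepatic S9 in alginate microspheres; fluorescent live-cell protease readout, 10-point series 0.002–200 uM, n=4.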
# [2] = CCTE_Deisenroth_AIME_96WELL_CTox_Inactive: Cytotoxicity Assessment (CTOX) in CCTE's 96-well Estrogen Receptor Transactivation Assay without AIME metabolic competence (metabolism negative), Deisenroth Lab (AID 2284029; active = hit-call score of the fitted dose curve at least 0.9, where 1 is the maximum)
# In short: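 Cytotoxicity in VM7Luc4E2 breast cells was scored as loss of fluorescent signal from a live-cell protease substrate 24 h after exposure, using bidirectional curve fitting. Test media came from a 2 h metabolism-negative pre-incubation (alginate-water, no hepatic S9) of compounds at 0.002-200 uM, with at least four replicates.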
# [3] = CCTE_Harrill_HTTr_Apoptosis_MCF7: CCTE's 6-hour Apoptosis Assessment for the High-Throughput Transcriptomics (HTTr) Platform, in MCF-7 cells cultured in DMEM + 10% fetal bovine serum, Harrill Lab (AID 2284011)
# In short: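 High-content imaging of CellEvent Caspase 3/7 Green signal follows a six-hour exposure, with eight concentrations per chemical. MCF-7 cells grown in DMEM plus 10% fetal bovine serum; activity fitted in both directions against DMSO.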
# [4] = UKN5_HCS_SBAD2_cell_viability: Viability Assessment in the University of Konstanz (UKN) Leist Lab Neurite Outgrowth Assay in human iPSC-derived immature Dorsal Root Ganglia Neurons (UKN5) (AID 2284056)
# In short: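 iPSC-derived immature peripheral neurons (SBAD2) seeded on Matrigel with CHIR99021, SU5402 and DAPT, dosed 1 h later for 24 h. Viability from Hoechst H-33342 and calcein-AM live staining, high-content imaging; bidirectional fit versus DMSO.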
# [5] = UKN5_HCS_SBAD2_neurite_outgrowth: University of Konstanz (UKN) Leist Lab Neurite Outgrowth Assay in human iPSC-derived immature Dorsal Root Ganglia Neurons (UKN5) (AID 2284070); settings: actives raise or lower the signal
# In short: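 Neurite outgrowth is quantified as calcein-AM-labelled neurite area in human iPSC-derived peripheral neurons treated for 24 h, starting 1 h after plating in medium with CHIR99021 (1.5 uM), SU5402 (5 uM) and DAPT (5 uM).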
# [6] = UKN2_HCS_IMR90_neural_migration: University of Konstanz (UKN) Leist Lab Neural Crest Cell Migration Assay in human induced IMR90 Pluripotent Stem Cells (UKN2) (AID 2284204); settings: actives raise or lower the signal
# In short: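 Stopper-exclusion migration (cMINC), human iPSC-derived neural crest cells; N2-S + EGF/FGF; compound added 24 h post-stopper removal, 24 h exposure. Readout: calcein-AM/Hoechst 30 min, HCS fluorescence imaging; bidirectional fitting, DMSO baseline.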
# [7] = UKN4_HCS_LUHMES_neurite_outgrowth: University of Konstanz (UKN) Leist Lab Neurite Outgrowth Assay in human LUHMES cells (UKN4) (AID 2284206); settings: actives raise or lower the signal
# In short: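 Neurite area in dopaminergic-model LUHMES neurons is measured by high-content imaging of calcein-AM after 24 h treatment starting shortly after day-2 replating; Hoechst staining tracks viability.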
# [8] = IUF_NPC1b_proliferation_BrdU_72hr: Leibniz Research Institute for Environmental Medicine (IUF) 72-hour Neural Progenitor Cell Bromodeoxyuridine (BrdU) Proliferation Assay (NPC1b) (AID 2284207)
# In short: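 Luminescent BrdU ELISA measured DNA synthesis during the last 16 h of a 72 h exposure of primary human neural progenitor spheres grown with EGF and FGF. Signal was fitted relative to DMSO controls.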
# [9] = IUF_NPC1a_proliferation_area_72hr: Leibniz Research Institute for Environmental Medicine (IUF) 72-hour Neural Progenitor Cell Proliferation Area Assay (NPC1a) (AID 2284208)
# In short: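 Proliferation read as increase in sphere area by phase-contrast imaging over 72 h continuous compound exposure (no renewal) of hNPC spheres grown with EGF/FGF at 37C, 5% CO2. Growth-factor withdrawal served as positive control; DMSO as baseline.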
# [10] = IUF_NPC1_viability_72hr: Viability Assessment at 72 hours in the Leibniz Research Institute for Environmental Medicine (IUF) Neural Progenitor Cell Proliferation Assay (NPC1) (AID 2284209)
# In short: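 Three-day continuous exposure of human neural progenitor spheres under EGF/FGF-driven proliferation; cell viability scored by alamar blue signal versus DMSO.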
# [11] = UKN4_HCS_LUHMES_cell_viability: Viability Assessment in the University of Konstanz (UKN) Leist Lab Neurite Outgrowth Assay in human LUHMES cells (UKN4) (AID 2284232)
# In short: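 Measured in replated, 2-day-differentiated LUHMES cells treated 24 h; stained 30 min with H-33342 and calcein-AM before high-content imaging.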
# [12] = UKN2_HCS_IMR90_cell_viability: Viability Assessment in the University of Konstanz (UKN) Leist Lab Neural Crest Cell Migration Assay in human induced IMR90 Pluripotent Stem Cells (UKN2) (AID 2284233);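 also: cells exposed to compound for 24 h after a 24 h migration phase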
# In short: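 Viability read as calcein-AM fluorescence by high-content imaging, Hoechst co-stain, 30 min. Human iPSC (IMR90) neural crest cells had migrated 24 h into stopper-defined gaps before 24 h chemical exposure. Fitted bidirectionally relative to DMSO.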
# [13] = IUF_NPC2a_radial_glia_migration_120hr: Leibniz Research Institute for Environmental Medicine (IUF) 120-hour Neural Progenitor Cell Migration Assay for Radial Glia Migration (NPC2a) (AID 2284298)
# In short: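 Migration distance in um, sphere core edge to migration-area edge, derived by nuclei-density algorithm from Hoechst images after 120 h compound exposure. Primary hNPC spheres differentiated on poly-D-lysine/laminin in N2 medium, 37C; medium half-replaced day 3.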
# [14] = IUF_NPC2a_radial_glia_migration_72hr: Leibniz Research Institute for Environmental Medicine (IUF) 72-hour Neural Progenitor Cell Migration Assay for Radial Glia Migration (NPC2a) (AID 2284299)
# In short: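 Spheres of human primary neural progenitors migrate on poly-D-lysine/laminin under compound exposure at 37C, 5% CO2. The 72 h radial glia migration distance comes from brightfield images, measured manually.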
# [15] = IUF_NPC3_neuronal_differentiation_120hr: Leibniz Research Institute for Environmental Medicine (IUF) 120-hour Neuronal Differentiation Assay (NPC3) (AID 2284301)
# In short: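 hNPC spheres, PDL/laminin, DMEM/F12 3:1 + 1% N2, 37C, 5% CO2; 7 concentrations + solvent control, 5 d exposure, half-change day 3. Fix 120 h; TUBB3/Hoechst ICC, CNN neuron calling; % neurons vs nuclei, DMSO-normalized.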
# [16] = IUF_NPC4_neurite_length_120hr: Leibniz Research Institute for Environmental Medicine (IUF) 120-hour Neuronal Morphology Assay for Neurite Length (NPC4) (AID 2284302)
# In short: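 hNPC spheres (0.3 mm, fetal brain GW 16-19) on PDL/laminin, DMEM:F12 3:1 + 1% N2, 37C 5% CO2; 7 concs + solvent control, day 0-5, half medium change d3; fix 120 h, TUBB3 ICC, mean neurite length um vs DMSO.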
# [17] = IUF_NPC5_oligodendrocyte_differentiation_120hr: Leibniz Research Institute for Environmental Medicine (IUF) 120-hour Oligodendrocyte Differentiation Assay (NPC5) (AID 2284304; active = hit-call score of the fitted dose curve at least 0.9, where 1 is the maximum;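 also: primary human fetal neural progenitor spheres plated to migrate and differentiate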)
# In short: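 Oligodendrocyte differentiation scored as O4-positive cells, found by CNN image analysis, as percent of Hoechst-stained nuclei in the migration area. Scoring followed 5 days of exposure of plated hNPC neurospheres differentiating in DMEM/F12 N2 medium at 37C, with compound refreshed at day 3.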
# [18] = IUF_NPC4_neurite_area_120hr: Leibniz Research Institute for Environmental Medicine (IUF) 120-hour Neuronal Morphology Assay for Neurite Area (NPC4) (AID 2284305; active = hit-call score of the fitted dose curve at least 0.9, where 1 is the maximum)
# In short: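 hNPC spheres on PDL/laminin, N2 medium, 37C/5% CO2; dosed day 0, half-medium refresh day 3; fixed 120 h; TUBB3/Hoechst ICC, high-content imaging; neurite area = mean pixels per neuron (nuclei excluded); DMSO baseline, max 0.1%.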
# [19] = IUF_NPC2-5_cytotoxicity_120hr: Cytotoxicity Assessment at 120 hours in the Leibniz Research Institute for Environmental Medicine (IUF) Neural Progenitor Cell Migration and Differentiation Assay (NPC2-5) (AID 2284307; active = hit-call score of the fitted dose curve at least 0.9, where 1 is the maximum)
# In short: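 Membrane-integrity loss measured as LDH activity in medium supernatant via resazurin-to-resorufin fluorescence after 120 h exposure. hNPC spheres from GW 16-19 fetal cortex differentiated on poly-D-lysine/laminin, 37C, medium half-refreshed day 3; seven concentrations, DMSO max 0.1%.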
# [20] = IUF_NPC2-5_cell_number_120hr: Cell Number Assessment at 120 hours in the Leibniz Research Institute for Environmental Medicine (IUF) Neural Progenitor Cell Migration and Differentiation Assay (NPC2-5) (AID 2284308);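 also: count of Hoechst-stained nuclei in migration zone around plated human neural progenitor spheres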
# In short: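 Counting of all Hoechst-stained nuclei in the migration area at 120 h, versus DMSO control. Primary hNPC spheres differentiated on poly-D-lysine/laminin in N2 medium at 37C, dosed from day 0 (7 concentrations, DMSO ≤0.1%), half-refed day 3.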
# [21] = IUF_NPC2-5_viability_120hr: Viability Assessment at 120 hours in the Leibniz Research Institute for Environmental Medicine (IUF) Neural Progenitor Cell Migration and Differentiation Assay (NPC2-5) (AID 2284312)
# In short: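 Human fetal neural progenitor spheres (0.3 mm) plated on poly-D-lysine/laminin in N2 differentiation medium, exposed 120 h with half-medium refresh at day 3. Viability by alamar blue resazurin fluorescence; 7 concentrations, DMSO max 0.1%.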
# [22] = IUF_NPC1_cytotoxicity_72hr: Cytotoxicity Assessment at 72 hours in the Leibniz Research Institute for Environmental Medicine (IUF) Neural Progenitor Cell Proliferation Assay (NPC1) (AID 2284332; active = hit-call score of the fitted dose curve at least 0.9, where 1 is the maximum;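 also: rising LDH signal means more cytotoxicity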)
# In short: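 Readout is fluorescence from LDH-dependent resazurin conversion, sampled from culture medium after compound contact lasting 72 h. Each well holds one 0.25-0.35 mm human progenitor sphere kept at 37C, 5% CO2 with EGF and FGF.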
compound,measurement,setting,value
CCC(C)(C)c1cc(-n2nc3ccccc3n2)c(O)c(C(C)(C)CC)c1,outcome,[1],inactive
same,outcome,[2],inactive
[O-][Cl+3]([O-])([O-])O,outcome,[3],inactive
same,outcome,[4],inactive
same,outcome,[5],inactive
same,outcome,[6],inactive
same,outcome,[7],inactive
same,AC50,[8],171 nM (active)
same,outcome,[9],inactive
same,outcome,[10],inactive
same,outcome,[11],inactive
same,outcome,[12],inactive
same,outcome,[13],inactive
same,outcome,[14],inactive
same,outcome,[15],inactive
same,outcome,[16],inactive
same,outcome,[17],inactive
same,outcome,[18],inactive
same,outcome,[19],inactive
same,outcome,[20],inactive
same,outcome,[21],inactive
same,outcome,[22],inactive
CCOP(=O)(O)OCC,outcome,[3],inactive
